A selection: hits, their analogues and other compounds. The true share with any hit is near 2.8%.
PAFAH1B3 FP inh – PAFAH1B3 (human) inhibition; recombinant PAFAH1B3, FP-rhodamine probe, fluorescence polarization; hit rate 0.28% among 340,000; Q15102; inhibition, % at 3.39 µM;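 active means inhibition above the screen-wide average of all tested compounds plus 3 SD, cut at about 25% in these data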;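 further: 0% = enzyme with DMSO only and 100% = wells lacking PAFAH1B3 protein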
pPAFAH FP inh – inhibitors of human plasma PAF acetylhydrolase (pPAFAH); Q13093; AID 463082; recombinant pPAFAH, FP-rhodamine probe fluorescence polarization; hit rate 1.5% among 330,000; inhibition, % at 3.39 µM;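 active means inhibition above the mean inhibition across the screen plus 3 SD, cut at about 25% in these data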;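 further: inhibitors block binding of the rhodamine activity-based probe so polarization drops; 0% = enzyme with DMSO and 100% = wells lacking pPAFAH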
Target sequence (Q13093 whole entry, looked up): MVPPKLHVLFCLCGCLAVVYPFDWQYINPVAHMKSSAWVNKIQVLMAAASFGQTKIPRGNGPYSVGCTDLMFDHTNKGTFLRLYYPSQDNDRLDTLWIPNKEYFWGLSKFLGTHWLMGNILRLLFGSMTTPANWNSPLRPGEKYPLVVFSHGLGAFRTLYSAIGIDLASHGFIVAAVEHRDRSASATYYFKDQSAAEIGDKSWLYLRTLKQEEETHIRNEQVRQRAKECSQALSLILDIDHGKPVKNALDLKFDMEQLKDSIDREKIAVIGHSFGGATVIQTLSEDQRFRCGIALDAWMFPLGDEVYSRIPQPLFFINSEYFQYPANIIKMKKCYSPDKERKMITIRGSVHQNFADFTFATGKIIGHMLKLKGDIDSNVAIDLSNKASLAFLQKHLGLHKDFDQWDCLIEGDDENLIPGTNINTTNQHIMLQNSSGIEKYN
DAGLB inhibitor – diacylglycerol lipase beta (human) inhibition | HEK293T DAGLB membrane lysate, EnzChek fluorogenic substrate | AID 504411 | inhibition, % at 5.17 µM | hit rate 0.059% among 340,000 | Q8NCG7; in the data active means inhibition above about 34%;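 further: 0% = enzyme with vehicle and 100% = wells lacking enzyme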
PAFAH1B2 FP inh – inhibitors of human PAFAH1B2; P68402; recombinant PAFAH1B2, FP-rhodamine activity probe, fluorescence polarization; inhibition, % at 3.39 µM; hit rate 1.2% among 340,000;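 active means inhibition above the mean of all tested compounds plus 3 SD, cut at about 24% in these data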;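 further: 0% = enzyme with DMSO and 100% = wells lacking PAFAH1B2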
Target sequence (P68402 whole entry, looked up): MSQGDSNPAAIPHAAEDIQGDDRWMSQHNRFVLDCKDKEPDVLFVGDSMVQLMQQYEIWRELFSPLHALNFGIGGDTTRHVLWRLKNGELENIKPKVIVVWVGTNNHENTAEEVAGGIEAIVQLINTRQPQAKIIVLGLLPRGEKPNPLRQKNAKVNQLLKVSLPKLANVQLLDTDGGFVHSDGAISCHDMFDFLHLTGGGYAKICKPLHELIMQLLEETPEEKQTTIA
PAFAH2 FP inh – PAFAH2 (human) inhibition. Q99487. recombinant PAFAH2, FP-rhodamine activity probe, fluorescence polarization. inhibition, % at 3.39 µM. hit rate 0.99% among 340,000. AID 492956;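 active means inhibition above the mean over all tested compounds plus 3 SD, cut at about 30% in these data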;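 further: inhibitors block probe labeling of enzyme so polarization drops; 0% = enzyme with DMSO and 100% = wells lacking PAFAH2 protein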
HTRA1 inhibitor – HTRA1 (human) protease inhibition. Q92743. recombinant HTRA1, FP-rhodamine activity-based probe, fluorescence polarization. inhibition, % at 5.96 µM. hit rate 0.5% among 340,000. AID 504803; in the data active means inhibition above about 36%;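 further: 0% = enzyme with DMSO and 100% = wells lacking enzyme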
Active calls of the source: *; . = no result given.

SMILES | PAFAH1B3 FP inh | pPAFAH FP inh | DAGLB inhibitor | PAFAH1B2 FP inh | PAFAH2 FP inh | HTRA1 inhibitor
O=C1CCCN1c1ccc(N2CCCC2=O)cc1 | -5 | 4 | -1 | -1 | 3 | 5
CCn1c(CSCc2ccc(F)cc2)nnc1SCC(=O)NCc1ccccc1 | 2 | 4 | -2 | 30* | 0 | -5
CC(=O)Nc1ccc(S(=O)(=O)c2ccc(C)cc2)cc1 | 14 | -3 | 2 | 25* | 7 | -3
O=C1c2ccccc2-c2n[nH]c(=O)c3ccc(N4CCCCC4)c1c23 | 10 | 33* | 20 | 8 | 13 | 9
O=C(CSc1ccc(Cl)cc1)Nc1ccccc1 | . | . | -5 | . | . | -4
O=C(CSc1ccc(Cl)cc1)NC1=NN(c2ccccc2)C(=O)C1 | 7 | 32* | 25 | 96* | 18 | 5
COc1ccc(NC(=S)Nc2ccc(OCc3ccccc3)cc2)c(OC)c1 | 5 | 6 | 1 | 5 | -2 | -10
Cc1nc2c(C(=O)NCCc3ccccc3Cl)c[nH]n2c(=O)c1Cl | 7 | 25* | 10 | 11 | 13 | -16
O=C(O)c1[nH]c2ccc(Cl)cc2c1CCN1C(=O)c2ccccc2C1=O | -3 | -1 | 14 | 84* | -1 | -9
COc1cccc(C(=O)OCC(=O)c2ccc(Br)s2)c1 | -5 | 14 | -14 | -7 | 46* | -17
Cc1ccc(NC(=O)C=NOCC(=O)Nc2cc(C)cc(C)c2)cc1 | 4 | -6 | -4 | 6 | -1 | -7
COc1ccc(CCNC(=O)COC(=O)/C=C/c2ccc(OCC#N)c(OC)c2)cc1 | 12 | -2 | 0 | 1 | -1 | 1
C=C[C@]1(C)C=C2CCC3[C@](C)(CCC[C@@]3(C)C(=O)O)C2CC1 (stereo partly drawn) | 11 | 9 | -7 | 68* | 43* | -22
CCc1ccc2c(COC(=O)C3CC(=O)N(CCc4ccccc4)C3)cc(=O)oc2c1 (stereo not drawn) | 16 | . | -4 | 7 | -1 | -9
CN(CC(=O)NCc1ccc(F)cc1)Cc1ccc(Br)cc1 | -1 | -1 | -2 | 25* | -4 | -12
O=C(CN1c2ccccc2Sc2ccccc21)NNC(=S)Nc1ccc(Cl)cc1Cl | -3 | 34* | 15 | -2 | 4 | 15
CC(C)(C)c1ccc(N/N=C(\C#N)S(=O)(=O)C(C)(C)C)cc1 | 12 | 33* | 1 | 14 | 19 | 0
Cc1ccccc1NS(=O)(=O)c1ccc(C2CNC(=O)C2)cc1 (stereo not drawn) | 4 | 33* | -3 | 4 | -1 | 4
Cc1ccc2[nH]c(C(=O)O)c(NC(=O)[C@@H]3C[C@@H]3c3ccccc3)c2c1 | 3 | 7 | 4 | 31* | 7 | 7
CSc1nc2nccc(-c3ccc(Oc4ccccc4)cc3)n2n1 | 1 | 30* | -10 | -2 | -2 | -36
CC1(C)CC(=O)N(c2cc(Cl)ccc2Cl)C(=O)C1 | 0 | 7 | -2 | 7 | 1 | 2
COC(=O)c1sc(-c2ccc(Cl)cc2)cc1NC(=O)COCC(=O)O | 3 | 15 | 5 | 43* | 1 | -6
O=C(NCCc1ccccc1)c1nnc(CS(=O)(=O)c2ccccc2)o1 | -3 | 28* | -3 | 19 | 13 | -9
COc1cc(C=O)ccc1OCCSc1ccc(C)cc1 | 5 | 11 | -8 | 35* | 0 | -29
Cc1cc(OCC(=O)Nc2cccnc2)c2c(C)c(C)c(=O)oc2c1 | 4 | 3 | 1 | 0 | -6 | 0
SMILES | PAFAH1B3 FP inh | pPAFAH FP inh | DAGLB inhibitor | PAFAH1B2 FP inh | PAFAH2 FP inh | HTRA1 inhibitor
COc1ccc(NC(=O)COC(=O)c2ccc(S(=O)(=O)N3CCCCC3)cc2)c(OC)c1 | . | . | -5 | . | . | 5
CCCC(NC(=O)COc1cc2c(c3oc(=O)cc(C)c13)CCC(C)(C)O2)C(=O)O (stereo not drawn) | -3 | 7 | 1 | 9 | 13 | 2
COc1cc(/C=C2/SC(=S)NC2=O)ccc1OS(=O)(=O)c1ccc(C)cc1 | -5 | 5 | 23 | 43* | -5 | -191
C=C/C(C)=C/CC1C(=C)CCC2C(C)(C(=O)O)CCCC12C (stereo not drawn) | -4 | 5 | 0 | 2 | 6 | -4
O=C(Nc1cc(Cl)ccc1Cl)N1CCN(C(=O)Nc2cc(Cl)ccc2Cl)CC1 | 1 | . | 1 | 5 | -4 | -5
CCOc1cc(C=O)ccc1OCCSc1ccc(C)cc1 | 4 | 16 | -21 | 30* | -4 | -35
CCCN(CCC)c1nc(Cl)nc(NCc2ccco2)n1 | 8 | 26* | -7 | -2 | 0 | -1
O=C(N/C=C/c1ccccc1)c1ccccc1 | -1 | 6 | -1 | 3 | -5 | -37
O=C1/C(=C/c2cccs2)CCC/C1=C\c1cccs1 | 8 | 29* | -13 | 12 | -1 | -12
CC(=O)CCc1ccc(Oc2nc(-c3cccnc3)nc3ccccc23)cc1 | 3 | 25* | -7 | 2 | 3 | -29
CC(C)(CO)NCC#Cc1ccccc1 | 9 | -6 | -3 | -2 | 1 | -3
O=C(O)c1ccc(N=NNc2cccc([N+](=O)[O-])c2)cc1 | -6 | 9 | 1 | -1 | 6 | -6
CC1Nc2ccccc2C(=O)N1NS(C)(=O)=O (stereo not drawn) | 5 | 28* | 1 | 3 | 21 | 4
O=C(NC1CCN(C(=O)Nc2cccc(Cl)c2)CC1)c1ccco1 | 0 | 4 | 1 | 4 | -6 | 0
S=C1NCCOCCNC(=S)NCCOCCOCCN1 | 0 | 26* | 4 | -3 | 6 | 4
Cc1ccccc1NC(=O)c1sc2nc(N3CCOCC3)c3c(c2c1N)CCCC3 | 4 | 27* | -4 | 3 | -1 | -16
CCCCCCCCCS(=O)(=O)N/N=C/c1cccc([N+](=O)[O-])c1 | 11 | 21 | -10 | 28* | 18 | -28
C=CCC[C@H](Cc1ccc(F)cc1)C(=O)OC[C@H](Cc1c[nH]c2ccccc12)NC(=O)[C@@H](CC=C)CC(=O)NCCO | 10 | 27* | -1 | 2 | 9 | -3
NS(=O)(=O)OCCCc1ccc(C(F)(F)F)cc1 | 1 | 7 | -3 | 11 | 5 | 7
Cc1ccc(CNC(=O)c2ccc3c(=O)n(CC4CCCO4)c(=S)[nH]c3c2)cc1 (stereo not drawn) | 4 | -1 | 0 | 4 | 1 | -3
Cc1ccc(S(=O)(=O)N2CCCCC2)cc1NS(=O)(=O)c1ccc(Cl)c(C(=O)O)c1 | 7 | . | 7 | 15 | 1 | 3
Cc1ccc(F)cc1CNC(=O)C1CCC(=O)N(CC2CCCCC2)C1 (stereo not drawn) | 11 | 0 | 2 | -3 | 1 | 2
Cc1cccc(N2CCN(C(=O)c3ccccc3NC(=O)C3CC=CCC3C(=O)O)CC2)c1 (stereo not drawn) | 0 | -4 | -2 | -4 | 7 | 1
Cc1cc(Cl)ccc1OCC(=O)Nc1ccccc1NS(=O)(=O)c1cccs1 | 11 | 33* | 1 | 24 | -3 | -8

Source: PubChem
